Among the test systems are MOLT-4 leukemia; SR leukemia; RPMI-8226 leukemia; OVCAR-8 ovarian; OVCAR-5 ovarian; OVCAR-4 ovarian; SK-OV-3 ovarian; IGROV1 ovarian; OVCAR-3 ovarian; HS 578T breast.
Assay in all cases: NCI-60 one-dose screen, 48 h (100 = growth as untreated, 0 = no growth, -100 = all killed)
Conditions in all cases: 10 µM

Where “and” joins values, the source holds several entries; their conditions need not be identical. Equal entries are not always repeated. This is part of a sample that, as a whole, favours compounds with a hit. Of some 83,000 tested, about 20% had one in any assay.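 How to read the values: 0–100, growth inhibition (40 = 60% inhibited); 0, no net growth; -100 to 0, cell death (-40 = 40% of starting cells died; -100 = all dead).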 Calls of active or inactive are those of the source. How the source made its calls: active means growth percent below 10; inactive means the rest.

For `O=[N+]([O-])/C=C\c1ccc2c(c1)OCO2`, the growth in the experiment with MOLT-4 leukemia is 75.9% (inactive); in the experiment with SR leukemia, 34.4% (inactive); with RPMI-8226 leukemia, 10.2% (inactive); with OVCAR-8 ovarian it was 89.9% (inactive); in the experiment on OVCAR-5 ovarian, 91.5% (inactive); in the experiment with OVCAR-4 ovarian it was 76.9% (inactive). The growth in the experiment with SK-OV-3 ovarian is 101% (inactive); in the experiment on IGROV1 ovarian it was 27.6% (inactive); in the experiment on OVCAR-3 ovarian, 85.7% (inactive); in the experiment with HS 578T breast, 87.4% (inactive).

For the compound `O=C(CCl)Nc1ccc(Cl)cc1`, the growth in the experiment with MOLT-4 leukemia is 32.8% (inactive); with SR leukemia it was 29.6% (inactive); in the experiment with RPMI-8226 leukemia, 60.4% (inactive); in the experiment on OVCAR-8 ovarian, 53.3% (inactive); in the experiment with OVCAR-5 ovarian, 53.5% (inactive); with OVCAR-4 ovarian, 17.6% (inactive). In addition, the growth was 85.8% (inactive) in the experiment with SK-OV-3 ovarian, -4.08% (active) with IGROV1 ovarian and 0.0428% (active) with OVCAR-3 ovarian.

Regarding `O=[N+]([O-])/C=C/c1ccc(Cl)cc1[N+](=O)[O-]`, the growth was 2.69% (active) in the experiment on MOLT-4 leukemia; 4.94% (active) in the experiment on SR leukemia; -11.3% (active) in the experiment on RPMI-8226 leukemia; 17.8% (inactive) in the experiment on OVCAR-8 ovarian; 75.2% (inactive) in the experiment with OVCAR-5 ovarian; 10% (active) in the experiment on OVCAR-4 ovarian. The growth is 99.2% (inactive) in the experiment with SK-OV-3 ovarian, 17.8% (inactive) with IGROV1 ovarian, -31.5% (active) in the experiment on OVCAR-3 ovarian and -6.61% (active) with HS 578T breast.

Turning to `NC(=O)c1cc([N+](=O)[O-])c(Cl)c([N+](=O)[O-])c1Cl`, the growth in the experiment with MOLT-4 leukemia is -15.3% (active); with SR leukemia, -11.2% (active); in the experiment on RPMI-8226 leukemia, 9.48% (active); with OVCAR-8 ovarian it was -24.6% (active); in the experiment on OVCAR-5 ovarian it was 78.2% (inactive); in the experiment with OVCAR-4 ovarian it was -58.8% (active). In addition, the growth in the experiment with SK-OV-3 ovarian was 101% (inactive); in the experiment on IGROV1 ovarian, 27.6% (inactive); in the experiment with OVCAR-3 ovarian, -97.4% (active).

Turning to `C/C(=C\c1ccc(Cl)c(Cl)c1)[N+](=O)[O-]`, the growth is 4.34% (active) and 79.2% (inactive) in the experiment with MOLT-4 leukemia; 12.3% (inactive) and 88.6% (inactive) with SR leukemia; -10.7% (active) and 91.3% (inactive) in the experiment on RPMI-8226 leukemia; 11.9% (inactive) and 90.8% (inactive) in the experiment with OVCAR-8 ovarian; 108% (inactive) and 104% (inactive) with OVCAR-5 ovarian; -42.5% (active) and 114% (inactive) with OVCAR-4 ovarian. Further, the growth in the experiment with SK-OV-3 ovarian is 108% (inactive) and 96.6% (inactive); with IGROV1 ovarian it was -55.8% (active) and 111% (inactive); in the experiment with OVCAR-3 ovarian, -97.7% (active) and 107% (inactive); with HS 578T breast it was 82.8% (inactive) and 103% (inactive).

For the compound `COc1cc([C@@H]2c3cc4c(c(O)c3C[C@H]3COC(=O)[C@@H]32)OCO4)cc(OC)c1OC`, the growth in the experiment with MOLT-4 leukemia was -30.2% (active); in the experiment with SR leukemia it was -3.92% (active); with RPMI-8226 leukemia, -53.3% (active); in the experiment with OVCAR-8 ovarian, 16.4% (inactive); in the experiment on OVCAR-5 ovarian it was 32.8% (inactive); with OVCAR-4 ovarian, 49.9% (inactive). For the same compound, the growth in the experiment with SK-OV-3 ovarian is -0.464% (active); with IGROV1 ovarian, -32.1% (active); with OVCAR-3 ovarian it was -48.9% (active); in the experiment on HS 578T breast it was -10.6% (active).

As to `O=c1[nH]c2ccccc2n1C1CCN(CCCC(c2ccc(F)cc2)c2ccc(F)cc2)CC1`, the growth in the experiment on MOLT-4 leukemia was -34% (active) and 15.3% (inactive); with SR leukemia, -50.8% (active) and -35.4% (active); in the experiment with RPMI-8226 leukemia it was 11.2% (inactive) and 0.602% (active); with OVCAR-8 ovarian it was 44.3% (inactive); with OVCAR-5 ovarian, 38.3% (inactive); in the experiment with OVCAR-4 ovarian, 55.6% (inactive) and 70.2% (inactive). The growth in the experiment on SK-OV-3 ovarian was 85.8% (inactive) and 78.4% (inactive); with IGROV1 ovarian it was 71.3% (inactive) and 55.5% (inactive); in the experiment on OVCAR-3 ovarian it was -74.2% (active) and 39.5% (inactive); with HS 578T breast, 55.2% (inactive) and -34.7% (active).

As to `COc1cc(/C=C(/C)[N+](=O)[O-])ccc1O`, the growth was -3.07% (active) and 1.18% (active) with MOLT-4 leukemia; -14.7% (active) and -4.36% (active) in the experiment with SR leukemia; -21.5% (active) in the experiment on RPMI-8226 leukemia; 37.5% (inactive) and 27.1% (inactive) with OVCAR-8 ovarian; 83.5% (inactive) and 60.3% (inactive) with OVCAR-5 ovarian; 50.6% (inactive) with OVCAR-4 ovarian. Also, the growth in the experiment on SK-OV-3 ovarian was 92.5% (inactive) and 90.2% (inactive); with IGROV1 ovarian it was 26.4% (inactive) and 21.3% (inactive); in the experiment with OVCAR-3 ovarian, -76.2% (active) and -89.3% (active); in the experiment on HS 578T breast, 48.5% (inactive) and -8.96% (active).

For `CC(C)c1cc([N+](=O)[O-])cc([N+](=O)[O-])c1O`, the growth with MOLT-4 leukemia was 98.2% (inactive); with SR leukemia, 94.3% (inactive); in the experiment on RPMI-8226 leukemia it was 116% (inactive); in the experiment with OVCAR-8 ovarian, 104% (inactive); with OVCAR-5 ovarian it was 107% (inactive); in the experiment on OVCAR-4 ovarian it was 115% (inactive). In addition, the growth in the experiment with SK-OV-3 ovarian is 100% (inactive); with IGROV1 ovarian it was 111% (inactive); in the experiment on OVCAR-3 ovarian it was 105% (inactive); in the experiment with HS 578T breast, 101% (inactive).

With `CN(CCCl)c1ccc(/C=C/C2=[N+](C)c3ccccc3C2(C)C)cc1`, the growth is -13.1% (active) in the experiment on MOLT-4 leukemia; 12.3% (inactive) in the experiment on SR leukemia; 10.6% (inactive) with RPMI-8226 leukemia; 13.1% (inactive) with OVCAR-8 ovarian; 70.8% (inactive) in the experiment on OVCAR-5 ovarian; 37.6% (inactive) in the experiment on OVCAR-4 ovarian. The growth was -3.38% (active) in the experiment on SK-OV-3 ovarian, 35.1% (inactive) in the experiment on IGROV1 ovarian, -10.6% (active) in the experiment with OVCAR-3 ovarian and 60.1% (inactive) with HS 578T breast.

`COc1cc2c(cc1OC)C13CCN4CC5=CCOC6CC(=O)N2C1C6C5CC43` (stereo not drawn): the growth in the experiment with MOLT-4 leukemia was 109% (inactive) and 86.6% (inactive); in the experiment with SR leukemia, 82% (inactive); in the experiment on RPMI-8226 leukemia, 56.5% (inactive); with OVCAR-8 ovarian it was 99.7% (inactive) and 113% (inactive); in the experiment with OVCAR-5 ovarian it was 98.2% (inactive) and 83.9% (inactive); in the experiment on OVCAR-4 ovarian, 113% (inactive) and 102% (inactive). Besides, the growth with SK-OV-3 ovarian is 101% (inactive) and 114% (inactive); in the experiment on IGROV1 ovarian it was 106% (inactive); with OVCAR-3 ovarian, 115% (inactive) and 107% (inactive); in the experiment with HS 578T breast it was 114% (inactive) and 96.4% (inactive).

As for `COc1ccc(/C=C(\C)[N+](=O)[O-])cc1OC`, the growth with MOLT-4 leukemia is -25% (active); with SR leukemia, -17.4% (active); in the experiment with RPMI-8226 leukemia it was -20.2% (active); with OVCAR-8 ovarian, -27.8% (active); in the experiment on OVCAR-5 ovarian it was 67.8% (inactive); in the experiment on OVCAR-4 ovarian, 17.2% (inactive). Further, the growth was 104% (inactive) with SK-OV-3 ovarian, -18.5% (active) in the experiment on IGROV1 ovarian, -76.3% (active) in the experiment with OVCAR-3 ovarian and 65.7% (inactive) in the experiment on HS 578T breast.
